We go through 37 compounds from the supplement of paper PMC9177965.

The structures appear in SMILES notation. Values joined by “and” are separate entries in the source; they are usually repeats but may differ in a detail not shown here. Equal entries are not always repeated.

For this assay, the system named is HT29 sg-Ctrl (RNF43 wildtype). The assay can be described thus: cell viability activity relative to DMSO (negative = inhibition); higher = more viable cells (less growth inhibition). To be noted: 5 µM; 96 h. The method, then:
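Broad Repurposing Library primary screen at a single dose of 5 uM. HT29 sg-Ctrl and HT29 RNF43 G659fs CRISPR-edited isogenic cells were seeded at 2500 cells/well in 384-well plates in duplicate and treated for 96 h. Viability was read by CellTiter-Glo and reported as % activity relative to DMSO, with MG132 as the positive control (negative = growth inhibition).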
For the compound `C#CCC(Cc1cnc2nc(N)nc(N)c2n1)c1ccc(C(=O)N[C@@H](CCC(=O)O)C(=O)O)cc1` (some centres not stated), the cell viability activity is -61.7%.
Consider `Cc1ccc(C(=O)Nc2cccc(C(F)(F)F)c2)cc1Nc1nc(-c2cccnc2)nc2c1cnn2C`, for which the cell viability activity is -24.4%.
Take `CC(C)N(C[C@H]1O[C@@H](n2cnc3c(N)ncnc32)[C@H](O)[C@@H]1O)[C@H]1C[C@@H](CCc2nc3cc(C(C)(C)C)ccc3[nH]2)C1`: the cell viability activity is -26.5%.
In the case of `CN[C@H]1CN(c2ccc3c(=O)c(C(=O)O)cn(-c4nccs4)c3n2)C[C@@H]1OC`, the cell viability activity is -30.9%.
With `C=C1C(=O)O[C@H]2[C@H]1CC/C(C)=C/CC[C@@]1(C)O[C@@H]21`, the cell viability activity was -6.73%.
Take `NC1(c2ccc(-c3nc4ccn5c(=O)[nH]nc5c4cc3-c3ccccc3)cc2)CCC1`: the cell viability activity is -39.4%.
`CN(C)CCCCC(=O)Nc1ccc(NC(=S)NC(=O)c2ccc(C(C)(C)C)cc2)cc1`: the cell viability activity is -91.9%.
Turning to `CC1(COc2ccc3c(c2)ncn3-c2ccc3cccc(N4CCC(N)CC4)c3n2)COC1`, the cell viability activity is -98%.
On to `Cc1nc(=O)c2cc(CN(C)c3ccc(C(=O)N[C@@H](CCC(=O)O)C(=O)O)s3)ccc2[nH]1`, for which the cell viability activity was -60.9%.
As to `Nc1nccc2c1ncn2C1C=C(CO)C(O)C1O` (configuration not stated), the cell viability activity was -46.7%.
Take `O=C(/C=C/c1ccc(CN(CCO)CCc2c[nH]c3ccccc23)cc1)NO`: the cell viability activity is -92.2%.
As to `O=C(NC1CCNCC1)c1n[nH]cc1NC(=O)c1c(Cl)cccc1Cl`, the cell viability activity is -83.8%.
With `N#Cc1ccncn1` the figure was -18.3%.
Regarding `COC(=O)N[C@@H](C)CNc1nccc(-c2cn(C(C)C)nc2-c2cc(Cl)cc(NS(C)(=O)=O)c2F)n1`, the cell viability activity is -72.4%.
For the compound `C[C@H]1[C@@H](O)O[C@@H]2O[C@@]3(C)CC[C@H]4[C@H](C)CC[C@@H]1[C@@]24OO3`, the cell viability activity was -30%.
On to `Nc1ccc(-c2cccc3c(=O)cc(N4CCOCC4)oc23)cc1`, for which the cell viability activity is -76.6%.
The result for `CO[C@H]1/C=C\C=C(/C)C(=O)NC2=CC(=O)C(NCCN(C)C)=C(C[C@@H](C)C[C@H](OC)[C@H](O)[C@@H](C)/C=C(\C)[C@@H]1OC(N)=O)C2=O` reads -92.1% and -90.4%; that for `CCCCCCCCNC(C)C(O)c1ccc(SC(C)C)cc1` (configuration not stated), -12.2%; that for `CC(C)c1cc(CNc2nc(Nc3cc(C4CC4)[nH]n3)cc(N3CCN(C)CC3)n2)on1`, -84.3%.
`CCN(CC)CCNC(=O)c1c(C)[nH]c(/C=C2\C(=O)Nc3ccc(F)cc32)c1C`: the cell viability activity was -99.2%.
Take `Cc1cn([C@H]2C[C@H](N=[N+]=[N-])[C@@H](CO)O2)c(=O)[nH]c1=O`: the cell viability activity was -2.51%.
`CC(C)(C)c1ccc(S(=O)(=O)/C=C/C#N)cc1`: the cell viability activity is -95.4%.
For the compound `CN(C)c1ccc(C(=O)NCCCCCCC(=O)NO)cc1`, the cell viability activity was -82%.
Take `CCCCCCCCCCCCCCCC[N+](C)(C)CCN(Cc1ccc(OC)cc1)c1ncccn1`: the cell viability activity is -94.5%.
With `O=C(Nc1nc2ccc(NC(=O)C34CC5CC(CC(C5)C3)C4)cc2s1)c1ccccc1`, the cell viability activity is -29.4%.
With `O=C(CCCCCCC(=O)Nc1cccnc1)NO`, the cell viability activity was -42.7%.
Turning to `COCCOC(=O)C1=C(C)NC(C)=C(C(=O)OC/C=C/c2ccccc2)C1c1cccc([N+](=O)[O-])c1` (configuration not stated), the cell viability activity is -50.7%.
Turning to `COC[C@H](NC(=O)c1cnc(C)s1)C(=O)N[C@@H](COC)C(=O)N[C@@H](Cc1ccccc1)C(=O)[C@@]1(C)CO1`, the cell viability activity was -93.6%.
On to `CO[C@H]1C(=O)[C@]2(C)[C@@H](OC)C[C@H]3OC[C@@]3(OC(C)=O)[C@H]2[C@H](OC(=O)c2ccccc2)[C@]2(O)C[C@H](OC(=O)[C@H](O)[C@@H](NC(=O)OC(C)(C)C)c3ccccc3)C(C)=C1C2(C)C`, for which the cell viability activity was -50.5%.
Take `COc1cc2ncnc(Nc3ccc(F)c(Cl)c3)c2cc1NC(=O)/C=C/CN1CCCCC1`: the cell viability activity is -77.9%.
As to `O=P(O)(O)C(O)(Cn1ccnc1)P(=O)(O)O`, the cell viability activity was -25.6%.
In the case of `Cc1nc(N)sc1-c1ccnc(Nc2ccc(N3CCOCC3)cc2)n1`, the cell viability activity was -59.8%.
As to `C#C[C@]1(O)CC[C@H]2[C@@H]3CCC4=C(CCC(=O)C4)[C@H]3CC[C@@]21C`, the cell viability activity is -59.4%.
In the case of `COc1ccc(N(C)c2nc(C)nc3ccccc23)cc1`, the cell viability activity is -68%.
Consider `CC(C)c1cc(-c2n[nH]c(=O)n2-c2ccc3c(ccn3C)c2)c(O)cc1O`, for which the cell viability activity is -81.7%.
Take `CC(C)=CCC/C(C)=C/CC/C(C)=C/CSc1ccccc1C(N)=O`: the cell viability activity is -6.13%.
In the case of `CC1=C(C(=O)OC2CCCCC2)C(c2ccc([N+](=O)[O-])cc2)C2=C(CC(C)(C)CC2=O)N1` (configuration not stated), the cell viability activity is -15.6%.
